The text below walks through data of PubChem BioAssay AID588342 (National Center for Advancing Translational Sciences (NCATS), 2011).

About 25,000 (6.9%) of roughly 360,000 compounds were called active. Not shown: some 9% with an inconclusive outcome. Calls follow the shape of the dose curve; as a rule, active = well fitted inhibition curve with a large enough effect; inconclusive = small, poorly fitted or top-dose-only effect; inactive = flat fitted curve, though single readings scatter. What follows is part of a selection rich in actives, with near analogues and random picks from the rest. Entries that show only a call come without a potency.
Potency is read from the fitted curve at half-maximal effect.

Luciferin 4-monooxygenase (Photinus pyralis), sequence (P08659 whole entry, looked up): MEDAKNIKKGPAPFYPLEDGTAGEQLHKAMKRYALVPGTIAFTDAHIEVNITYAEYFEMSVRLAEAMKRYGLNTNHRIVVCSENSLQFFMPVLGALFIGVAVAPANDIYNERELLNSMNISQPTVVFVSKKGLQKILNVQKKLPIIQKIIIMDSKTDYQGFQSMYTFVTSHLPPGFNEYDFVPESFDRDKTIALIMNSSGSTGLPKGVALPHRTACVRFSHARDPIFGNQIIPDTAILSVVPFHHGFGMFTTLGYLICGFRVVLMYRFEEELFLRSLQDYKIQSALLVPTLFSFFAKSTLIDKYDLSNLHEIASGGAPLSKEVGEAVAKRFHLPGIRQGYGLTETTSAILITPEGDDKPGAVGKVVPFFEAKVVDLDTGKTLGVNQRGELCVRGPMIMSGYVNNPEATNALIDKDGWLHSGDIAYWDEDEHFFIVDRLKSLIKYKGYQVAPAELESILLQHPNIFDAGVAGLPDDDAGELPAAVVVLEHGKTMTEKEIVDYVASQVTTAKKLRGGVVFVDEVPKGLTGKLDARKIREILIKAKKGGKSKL

The assay addresses Luciferin 4-monooxygenase (Photinus pyralis) (UniProt P08659). Kind of assay: qHTS profiling assay for firefly luciferase inhibitor/activator using purifed enzyme and Km concentrations of substrates (counterscreen for miR-21 project). Also: nearly all actives have a fitted effect of over 55% in size. The following applies: purified FLuc, luminescence inhibition; series mostly up to 57.5 µM. The procedure, abridged:
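Purified P. pyralis luciferase, 10 nM final, with Km-level 10 uM D-luciferin and 10 uM ATP in 50 mM Tris acetate pH 7.5, 10 mM Mg acetate, 0.01% Tween-20, 0.05% BSA; 6-point qHTS titration about 60 µM downward; luminescence read.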
(In general: Quantitative high-throughput screening tests each substance at several concentrations.)
In the case of `CC(C)(C)c1ccc(CN2C(=O)c3ccccc3S2(=O)=O)cc1`, the Potency result was “inactive”.
Next, `CCC(Sc1nncn1C)C(=O)Nc1nnc(-c2ccc(Cl)cc2)s1` (configuration not stated): 15.1 µM (active); `COc1ccc(-n2cnnc2SCC(=O)Nc2cccc(S(N)(=O)=O)c2)cc1`: “inactive”.
Next, `Cc1ccc(Cl)cc1N1CCN(C(=O)c2cccn3c(=O)c4cc(Cl)ccc4nc23)CC1`: “inactive”; `COc1ccc2c(c1)CCC/C2=N\OC(=O)c1ccccc1F`: 12 µM (active); `O=C(Nc1ccc(C(F)(F)F)cc1)c1cccc(-n2cnnn2)c1`: “inactive”.
As for `Cc1cc(C(=O)N/N=C/c2cc([N+](=O)[O-])cc(C)c2O)n[nH]1`, the entry is “inactive”; as for `CCOC(=O)c1ccc(-c2ccc(/C=C(\C#N)C(=O)Nc3ccc(OCC)cc3)o2)cc1`, “inactive”.
In the case of `CCN(CC)c1ccc(C(=O)Nn2c(C)nc3ccccc3c2=O)cc1`, the Potency entry is “inactive”.
As for `CSc1ccc(/C=N/NC(=O)c2cccc(Cl)c2)cc1`, the figure is 5.36 µM (active); as for `Cc1ccc2nc(COc3cccc(NC(=O)c4ccccc4Cl)c3)cc(=O)n2c1`, 10.7 µM (active); as for `Cc1ccc(S(=O)(=O)N2CCOCC2)cc1NC(=O)COC(=O)c1cnccn1`, “inactive”.
Next, `O=C(NCCc1ccccc1)C(=O)NCC(c1ccco1)S(=O)(=O)c1ccccc1` (configuration not stated): “inactive”.
Next, `Cc1ccc(C(=O)Nc2ncccc2C)cc1S(=O)(=O)N1CCOCC1`: “inactive”.
As to `O=C(CCNS(=O)(=O)c1ccccc1C(F)(F)F)Nc1ccncc1`, the Potency entry was “inactive”.
Next, `COc1cccc(CNC(=O)CN2C(=O)NC(Cc3ccccc3)(c3ccccc3)C2=O)c1` (configuration not stated): “inactive”; `Cc1ccc(Cn2c(SCC(=O)N/N=C/c3ccccc3OCC(=O)O)nc3ccccc32)cc1`: “inactive”; `COCCNc1nnc(SCC(=O)NNC(=O)c2ccco2)s1`: “inactive”.
`Cc1ccc(C2C=C(c3ccc(Cl)cc3)Nc3nc(NC(=O)CCC(=O)O)nn32)cc1` (configuration not stated): the Potency result is “inactive”.
As to `O=C(Nc1ncccc1O)c1ccc(C(=O)c2ccccc2)cc1`, the Potency was 26.9 µM (active).
Regarding `Cc1c(NC(=O)c2cc(-c3ccc(Br)cc3)on2)c(=O)n(-c2ccccc2)n1C`, the Potency result was “inactive”.
With `CC(C)CN(C(=O)c1ccc2c(c1)OCO2)C1CCS(=O)(=O)C1` (configuration not stated), the Potency entry is “inactive”.
Next, `CC(NC(=O)COC(=O)c1ccc2c(c1)OCO2)c1ccccc1` (configuration not stated): “inactive”.
As for `NC(=O)Cn1nc([N+](=O)[O-])nc1Oc1ccc(Br)cc1`, the entry is “inactive”; as for `CCOc1ccc2nc(NC(=O)CSc3nc4c(c(=O)n(C)c(=O)n4C)n3CC)sc2c1`, “inactive”.
As to `O=C1CCCc2cc(S(=O)(=O)N3CCCC(C(=O)NCc4ccccc4)C3)ccc2N1` (configuration not stated), the Potency entry is “inactive”.
Take `CN(C)c1nc(Nc2ccc(Cl)c(Cl)c2)nc(N(C)C)n1`: the Potency result is “inactive”.
As for `CCOC(=O)c1ccc(NC(=O)C2CCN(S(=O)(=O)c3ccc4c(c3)CCCC(=O)N4)CC2)cc1`, the Potency entry is “inactive”.
`COCc1cc(C)nc2sc(C(=O)NC3CCCCC3)c(N)c12`: the Potency is 16.9 µM (active).
As for `CCOc1ccc(NC(=O)CSc2c3c(nc4ccccc24)CCCC3)cc1`, the entry is “inactive”.
Next, `COc1ccc(C2Sc3ccccc3NC3=C2C(=O)c2ccccc23)c(OC)c1OC` (configuration not stated): “inactive”.
Turning to `CC(=O)CCC(=O)c1ccc2ccccc2c1`, the Potency is 26.9 µM (active).
In the case of `COc1ccc(CCNC(=O)c2cn(C)c3ccc(S(=O)(=O)N(C)C4CCCCC4)cc3c2=O)cc1OC`, the Potency entry is “inactive”.
Next, `Cc1cc(C(=O)N/N=C\C(Br)=C\c2ccccc2)c(C)o1`: 8.49 µM (active).
Regarding `CCC(Sc1nnc(-c2ccc(OC)cc2)c(-c2ccc(OC)cc2)n1)C(=O)NC1CCCCC1` (configuration not stated), the Potency result is “inactive”.
Next, `CCN(CC)S(=O)(=O)c1ccc2[nH]c(=O)cc(C(=O)N(C)C3CCS(=O)(=O)C3)c2c1` (configuration not stated): “inactive”; `O=[N+]([O-])/C=C1\CCCCCN1`: “inactive”.
As for `Cc1ccc(-c2nnc3c4ccccc4c(C)nn23)cc1NC(=O)c1cccc(Br)c1`, the entry is “inactive”; as for `CC(=O)Oc1ccccc1C1=NN(C(C)=O)C(c2ccccc2)C1` (configuration not stated), “inactive”; as for `Cc1ccc(Nc2nc(N)nc(CSc3nnc(C)s3)n2)cc1`, 10.7 µM (active).
`Nc1c(NCCc2ccccc2)c2ccccc2oc1=O`: the Potency result is “inactive”.
As for `Cc1ccc(-n2c(-c3ccc(Cl)cc3)n[nH]c2=S)cc1`, the entry is “inactive”; as for `CCOc1ccc(N(CC)S(=O)(=O)N2CCCC(C(=O)NCc3ccc(SC)cc3)C2)cc1` (configuration not stated), “inactive”; as for `O=C(OCc1cc(=O)n2ccsc2n1)C1(c2ccc(Cl)cc2)CC1`, “inactive”.
Next, `CC(C)NC(=O)c1nn(-c2ccccc2F)nc1CO`: “inactive”; `CCCn1c(=N)n(CC(O)COc2ccccc2OC)c2ccccc21` (configuration not stated): “inactive”.
Next, `Cc1ccc(S(=O)(=O)N(C)C)cc1NC(=O)C1Cc2ccccc2CN1C(=O)c1ccco1` (configuration not stated): “inactive”.
Turning to `COc1cc2[nH]c(=O)n(Cc3ccc(C(=O)NCc4ccc(C)cc4)cc3)c(=O)c2cc1OC`, the Potency entry is “inactive”.
For `O=C(CN1CCN(c2ccccn2)CC1)NC1CCCCC1`, the Potency result is “inactive”.
As for `Cc1ccccc1N/N=C/c1ccc(N2CCOCC2)cc1`, the figure is 10.7 µM (active); as for `NC(=O)C1CCN(C(=O)c2ccc(-c3ccccc3)cc2)CC1`, “inactive”.
As for `Cc1cc(C)cc(-n2ccnc2SCC(=O)Nc2nc3ccccc3s2)c1`, the entry is “inactive”; as for `COc1ccc(NC(=O)c2ccc(C#CC(C)(C)O)cc2)cc1`, “inactive”; as for `O=C(c1[nH]ncc1-c1ccc(Cl)cc1)C1CO1` (configuration not stated), “inactive”.
Next, `O=C(OCC(=O)N1CCCC1)c1ccco1`: “inactive”; `COc1ccc(C(=O)c2oc3ccccc3c2NC(=O)COc2cccc(C)c2)cc1`: “inactive”.
For the compound `COc1cc2cc(C(=O)N/N=C/c3cccc(OC)c3OC)[nH]c2cc1OC`, the Potency was 16.9 µM (active).
As for `COCCn1c(CCC(=O)Nc2cc(C)ccc2C)nc2cccnc21`, the entry is “inactive”; as for `Cc1cc(-c2ccccc2)n2nc(-c3ccccc3)cc2n1`, “inactive”; as for `Cc1cccc(NC(=O)CSc2nc(-c3ccco3)cc(C(F)(F)F)n2)c1C`, “inactive”.
As for `Nc1nonc1C(=O)NCCc1ccccc1`, the entry is “inactive”; as for `O=C(NC(=O)c1ccccc1)Nc1ccccc1O`, 1.9 µM (active).
For `CCCc1nc2c(c(=O)c3ccccc3n2C)c(=O)n1-c1cc(C)cc(C)c1`, the Potency is 15.1 µM (active).
On to `O=S(=O)(O)Oc1c[nH]c2ccccc12`, for which the Potency is 12 µM (active).
Take `CC(C)COc1ccc(C(=O)OCC(=O)NCCC2=CCCCC2)cc1`: the Potency result is “inactive”.
Next, `COc1ccc(CNC(=O)CS(=O)Cc2nc(-c3cccc(C)c3)oc2C)cc1` (configuration not stated): “inactive”.
As for `O=C(NNC(=S)NC(=O)c1cn(-c2ccccc2)nc1-c1ccccc1)c1ccncc1`, the figure is 13.5 µM (active).
`COc1ccc(C(=O)/C=C/c2ccc(-c3ccccc3)cc2)cc1CSCC(=O)O`: the Potency result is “inactive”.
Turning to `O=Cc1c(Cl)cccc1Cl`, the Potency entry is “inactive”.
As to `CC1CCCN(c2csc3ccc(F)cc3c2=O)C1` (configuration not stated), the Potency was 6.01 µM (active).
As for `O=C(CSc1nc2ccccc2c(=O)n1-c1ccc(F)cc1)NC1CC1`, the entry is “inactive”; as for `O=C(CN1CCN(Cc2ccc(Cl)cc2)C1=O)NCc1ccc(F)cc1`, “inactive”.
Next, `O=C(CC1CCCCC1)NCc1ccccc1`: “inactive”.
Regarding `Cc1ccccc1CSc1nc(-c2ccccc2)nc2c1Cc1c(CO)cnc(C)c1O2`, the Potency entry was “inactive”.
As to `CCN(CC(=O)Nc1ccccc1C(=O)NC1CC1)Cc1cccs1`, the Potency entry is “inactive”.
Next, `Cc1ccc(-c2nc3ccccc3[nH]2)cc1N`: 2.39 µM (active); `CCCN1Cc2cccc(C(=O)Nc3ccc(S(=O)(=O)N4CCCCCC4)cc3)c2C1=O`: “inactive”.
As to `Cc1cc(C)c(NC(=O)CN2C(=O)c3cccnc3Oc3ccc(Cl)cc32)c(C)c1`, the Potency entry was “inactive”.
As for `COc1ccc(Cl)cc1NC(=O)Cn1c(=O)c2ccccc2n2nncc12`, the entry is “inactive”.
As for `Cc1ccnc(SCC(N)=O)n1`, the entry is “inactive”.
On to `CN(C(=O)CSc1nnc(-c2ccc(C(C)(C)C)cc2)n1C)C1CCS(=O)(=O)C1` (configuration not stated), for which the Potency was 15.1 µM (active).
For `CCOC(=O)c1ccccc1NC(=O)COC(=O)C(Cc1c[nH]c2ccccc12)NC(C)=O` (configuration not stated), the Potency result was “inactive”.
On to `COc1ccc(Cl)cc1NC(=O)c1cccc(N2C(=O)C3CC=CCC3C2=O)c1` (configuration not stated), for which the Potency entry was “inactive”.
With `O=C1CCC(C(=O)N2CCN(c3ccccc3Cl)CC2)CN1CC1CCCCC1` (configuration not stated), the Potency result was “inactive”.
As for `C/C(=N\NC(=O)Cc1ccc(Cl)cc1)c1ccccn1`, the entry is “inactive”.
`CCCNC(=O)c1c(Cl)cnn1-c1ccc(C)cc1`: the Potency is 9.53 µM (active).
Next, `Cc1ccc2c(c1)C(O)(CC(=O)c1cccnc1)C(=O)N2` (configuration not stated): “inactive”.
As for `Cn1c(N)c(C(=O)COC(=O)COc2ccc(Cl)cc2)c(=O)n(C)c1=O`, the entry is “inactive”; as for `Cc1ccc(NC(=O)C2CCCN2S(=O)(=O)c2cccc3cccnc23)c(C)c1` (configuration not stated), “inactive”; as for `COc1ccccc1OCC(=O)O/N=C(\N)c1ccccn1`, 19 µM (active).
For `CCOC(=O)c1cc(-c2ccccc2C)n(Cc2cc(C)no2)n1`, the Potency result is “inactive”.
Next, `COc1ccccc1NC(=O)COc1ccc(C(=O)OCC(=O)N(C(C)C)C(C)C)cc1OC`: “inactive”; `Cc1cc(C)c(C#N)c(N2CCC(C(N)=O)CC2)n1`: “inactive”.
Consider `COc1ccc(-c2onc(C)c2C)cc1S(=O)(=O)NCC1CCN(Cc2cccc(F)c2)CC1`, for which the Potency result was “inactive”.
As for `COc1ccc(N(CC(=O)Nc2cccc3ccccc23)S(C)(=O)=O)c(OC)c1`, the entry is “inactive”; as for `CCOc1cccc2cc(C(=O)OCC(=O)Nc3c(C)cccc3CC)c(=O)oc12`, 15.1 µM (active).
As for `Cc1cc(C)cc(NC(=O)C(c2ccccc2)N2CCN(CC(=O)N3CCCC3)CC2)c1` (configuration not stated), the Potency result was “inactive”.
Next, `CCCn1c2ccccc2c2cnn(CC(=O)NCCCOC(C)C)c(=O)c21`: “inactive”.
For the compound `CCCCOC(=O)c1[nH]c(C)c(C(=O)OC)c1C`, the Potency was 12 µM (active).
As for `COC(=O)N/N=C/c1ccc(/C=N/NC(=O)OC)cc1`, the entry is “inactive”; as for `Cc1ccccc1N1CC(C(=O)Nc2nnc(SCCC3OCCO3)s2)CC1=O` (configuration not stated), “inactive”.
Next, `CCCCN(C)c1nnc(NC(=O)Nc2ccc(Br)c(C)c2)s1`: “inactive”; `O=c1c2c(nc3cc(-c4cccc(Cl)c4)[nH]n13)CCCC2`: 0.478 µM (active).
As for `Cn1nc(-c2ccccc2)c(-c2nc(-c3ccc(Cl)cc3)no2)c1Cl`, the entry is “inactive”; as for `Cc1cccc(-c2noc(CCC(=O)NC3CCCC3)n2)c1`, “inactive”.
Turning to `CCc1nc2ccccc2c(C(=O)NCc2ccc(OC)cc2)c1C`, the Potency result is “inactive”.
Consider `O=C(COc1ccccc1)NCc1ccc2c(c1)CCN2C(=O)c1ccc(F)cc1`, for which the Potency entry is “inactive”.
